About 17,000 (4.4%) of roughly 390,000 compounds were called active. A call without a number means that no potency is given here. Roughly 8% stayed inconclusive and do not appear here. The call rests on the fitted dose curve; in most records, active means well fitted inhibition curve with a large enough effect; inconclusive means small, poorly fitted or top-dose-only effect; inactive means no such curve, though single readings can be large or run the other way. The full list was thinned out, with actives kept by preference.
Molecular target: Lysine-specific demethylase 4A (Homo sapiens) (UniProt O75164)
Sequence (O75164 whole entry, looked up, the tested form may be a part): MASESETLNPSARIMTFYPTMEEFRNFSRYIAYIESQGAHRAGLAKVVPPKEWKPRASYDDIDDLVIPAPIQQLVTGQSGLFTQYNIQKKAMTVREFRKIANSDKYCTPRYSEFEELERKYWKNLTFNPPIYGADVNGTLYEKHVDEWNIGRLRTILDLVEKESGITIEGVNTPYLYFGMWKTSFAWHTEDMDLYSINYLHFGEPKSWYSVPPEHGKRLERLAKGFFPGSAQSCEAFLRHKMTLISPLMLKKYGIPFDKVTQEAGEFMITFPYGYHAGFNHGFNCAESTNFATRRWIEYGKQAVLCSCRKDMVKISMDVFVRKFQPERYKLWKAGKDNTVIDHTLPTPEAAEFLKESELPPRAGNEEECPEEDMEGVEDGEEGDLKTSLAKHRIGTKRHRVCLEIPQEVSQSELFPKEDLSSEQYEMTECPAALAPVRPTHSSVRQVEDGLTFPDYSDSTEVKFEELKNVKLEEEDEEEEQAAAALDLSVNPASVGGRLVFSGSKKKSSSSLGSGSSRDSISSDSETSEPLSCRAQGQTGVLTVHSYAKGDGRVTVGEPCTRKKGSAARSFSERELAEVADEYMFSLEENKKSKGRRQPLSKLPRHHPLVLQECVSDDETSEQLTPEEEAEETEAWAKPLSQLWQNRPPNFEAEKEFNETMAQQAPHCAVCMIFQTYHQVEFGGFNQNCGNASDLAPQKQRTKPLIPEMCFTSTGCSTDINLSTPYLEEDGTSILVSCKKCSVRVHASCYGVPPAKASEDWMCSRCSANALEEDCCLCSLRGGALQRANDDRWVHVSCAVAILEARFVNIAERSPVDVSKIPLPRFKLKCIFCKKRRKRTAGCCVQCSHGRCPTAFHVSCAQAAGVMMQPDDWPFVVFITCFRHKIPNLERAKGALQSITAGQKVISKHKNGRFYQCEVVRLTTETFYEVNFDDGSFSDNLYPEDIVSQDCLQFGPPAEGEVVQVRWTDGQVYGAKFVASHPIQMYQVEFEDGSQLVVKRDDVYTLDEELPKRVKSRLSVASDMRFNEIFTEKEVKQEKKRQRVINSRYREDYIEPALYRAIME
Assay: qHTS Assay for Inhibitors of JMJD2A-Tudor Domain; further: nearly all actives have a fitted effect of over 50% in size
Conditions: AlphaScreen JMJD2A-Tudor / H3K4me3 peptide binding; series mostly up to 114 µM
Potency means the concentration at half of the fitted maximal effect.

Structure (SMILES) | Potency
O=C(C1=C(O)C(=O)N(Cc2ccccc2)C1c1cccnc1)c1ccco1 (centres undefined) | inactive
O=C(N/N=C/c1ccccn1)c1cccnc1 | 79.4 µM (active)
CC1CCN(c2ccc(C(=O)Nc3nnc(C4CC4)s3)cc2[N+](=O)[O-])CC1 | inactive
COc1cccc(N2CCN(S(=O)(=O)c3cc(Br)cc4c3N(C(=O)C3CC3)CC4)CC2)c1 | inactive
COc1ccc(CNc2nnnn2C)cc1 | inactive
Cc1ccc(-c2nnc(SCC(=O)NCc3ccccc3)nc2-c2ccc(C)cc2)cc1 | inactive
CCOc1ccc(NC(=O)CC2C(=O)N(c3cccc(OC)c3)C(=O)N2C2CCCCC2)cc1 (centres undefined) | inactive
Cc1cccc(N2CCN(C(=O)c3ccc4c(c3)CCN4S(=O)(=O)c3ccccc3)CC2)c1C | inactive
CCc1ccc(S(=O)(=O)n2ccnc2)cc1 | inactive
CC(=O)c1cccc(NC(=O)CSc2nc3c(c(=O)[nH]2)CCC3)c1 | inactive
COc1ccc(CNC(=O)C2=Cc3cccc(OC)c3OC2)cc1OC | inactive
O=c1ccc2c(-c3ccccc3S(=O)(=O)O)c3ccc(O)c(O)c3oc-2c1O | 0.708 µM (active)
Cc1cc(C)cc(NC(=O)CSc2nc3nccnc3c(=O)n2CCc2c[nH]c3ccccc23)c1 | inactive
Cc1cccc(-n2c(N)c(C(=O)N3CCN(C)CC3)sc2=S)c1 | 79.4 µM (active)
CCN(CC)S(=O)(=O)c1ccc(NC(=O)c2cnc(C)cn2)cc1 | inactive
CCC(=O)N1CCc2cc(S(=O)(=O)NCCC(=O)Nc3cccc(C)c3C)ccc21 | inactive
CCOC(=O)c1ccc(N2C(=O)c3[nH]nc(-c4ccccc4)c3C2c2ccc(C(C)C)cc2)cc1 (centres undefined) | inactive
CCOc1cccc2sc(N3CCN(C(=O)C4CC4)CC3)nc12 | inactive
O=C1CSC2(C(=O)N(Cc3ccccc3)c3ccccc32)N1c1cccc(F)c1 (centres undefined) | inactive
CC(C)Cc1nc(N2CCOCC2)c(C#N)c2c1CCC2 | inactive
O=C(c1ccc(Cl)cc1)n1nc(-c2cccnc2)nc1NCc1ccc(F)cc1 | inactive
Cc1ccc2cccc(NC(=O)C(C)Oc3ccc(C)c(C)c3)c2n1 (centres undefined) | inactive
COc1ccc(/C(C)=N/NC(=O)c2ccc3nc[nH]c3c2)cc1 | inactive
COCCNC(=S)Nc1cc(S(=O)(=O)N2CCOCC2)ccc1N1CCCCC1 | 79.4 µM (active)
COc1ccccc1CNC(=O)CCn1c(=O)c2ccccc2n(CC(=O)Nc2cccc(Cl)c2)c1=O | inactive
COc1ccc(/C=C(\C#N)C(=O)NCCCn2ccnc2)cc1 | inactive

Structure (SMILES) | Potency
Nc1ccc(S(=O)(=O)NC(=O)c2ccccc2)cc1 | inactive
Cc1cccc(C(=O)Nc2ccc(-c3nc4ncccc4o3)cc2C)c1 | inactive
CCN1/C(=C/C(=S)Nc2ccccc2)Sc2ccccc21 | 50.1 µM (active)
Cc1cccc(CCNC(=O)c2ccc3c(c2)nc2n3CCC(C)C2)c1 (centres undefined) | inactive
O=C(c1ccc(S(=O)(=O)N2CCCC2)cc1)N1CCN(c2ccccc2F)CC1 | inactive
COc1ccc(OCCCCN2CCC(C)CC2)cc1 | 20 µM (active)
Cc1ccc(-c2onc(C)c2C)cc1S(=O)(=O)Nc1ccccn1 | inactive
COc1ccccc1N1CCN(Cc2cc(OC)c3c(c2)OCO3)CC1 | inactive
CC(C)(c1ccccc1)c1ccc(OCCN2CCCC2)cc1 | 20 µM (active)
CC(=O)Nc1ccc(NC(=O)C2CCCN(S(=O)(=O)c3ccc4c(c3)CCCC(=O)N4)C2)cc1 (centres undefined) | inactive
COc1cccc(N2CC(NC(=O)/C=C\c3ccccc3)CC2=O)c1 (centres undefined) | inactive
COc1ccccc1/C=C/C=N/NC(=O)CN1CCN(Cc2ccccc2)CC1 | inactive
Cc1nn(C(=O)c2c(F)cccc2F)c(C)c1S(=O)(=O)N1CCOCC1 | inactive
COc1cc(Br)cc2cc(S(=O)(=O)c3ccccc3)c(=O)oc12 | inactive
COc1cc(CN(CC2CCCO2)C(=O)c2ccccc2F)cc(OC)c1OC (centres undefined) | inactive
O=C(CN1C(=O)COc2ccc(S(=O)(=O)N3CCCCCC3)cc21)N1CCN(c2cccc(C(F)(F)F)c2)CC1 | inactive
O=C(Nc1cc(Cl)cc(Cl)c1)c1ccc2c(c1)N(Cc1cccc(Cl)c1)C(=O)c1ccccc1S2=O (centres undefined) | inactive
COc1ccc(-c2nc3sc(CCNS(=O)(=O)c4ccc(F)c(C)c4)c(C)n3n2)cc1 | inactive
Nc1ccc2nc3c(=O)[nH]c(=S)[nH]c3nc2c1 | 2.51 µM (active)
Cc1cc(N=Nc2ccc3ccccc3c2)ccc1O | 44.7 µM (active)
O=C(NCC1CCN(Cc2ccccc2Cl)CC1)Nc1cccc(Cl)c1 | inactive
O=C(CN1C(=O)COc2ccccc21)Nc1ccc(F)cc1 | 50.1 µM (active)
Cn1c(SCc2c(F)cccc2Cl)nnc1-c1cnccn1 | 79.4 µM (active)
CC(C)(C)OC(=O)C1=C(CO)CS[C@@H]2[C@H](NC(=O)Cc3ccccc3)C(=O)N12 | inactive
CN(C)c1ccc(/C=C/C(=O)c2ccc(C(C)(C)C)cc2)cc1[N+](=O)[O-] | 11.2 µM (active)
Cc1cccc(NC(=O)CSCC(=O)Nc2nnc(C3CC3)s2)c1 | inactive

Structure (SMILES) | Potency
CCOc1ccccc1C(=O)NCC(c1ccc(N(C)C)cc1)N1CCCC1 (centres undefined) | inactive
Cc1cc(OCCCN2CCN(Cc3ccccc3)CC2)ccc1[N+](=O)[O-] | 10 µM (active)
CCn1c(CNC(=O)C23CC4CC(CC(C4)C2)C3)nnc1SCC(=O)Nc1ccc(OC)cc1 | inactive
Cc1ccccc1-c1n[nH]c(=S)n1C | 7.08 µM (active)
CCn1cc(C(=O)NCc2ccc(C)cc2)c(=O)c2cc(S(=O)(=O)N3CCc4ccccc4C3)ccc21 | inactive
COc1cc(C(=O)NCCc2csc3nc(-c4ccccc4C)nn23)cc(OC)c1OC | inactive
O=C(CCn1c(=O)c2sccc2n(Cc2ccc(F)cc2)c1=O)NCc1ccc2c(c1)OCO2 | inactive
O=C(N/N=C/c1cc(Cl)cc([N+](=O)[O-])c1O)C(O)(c1ccccc1)c1ccccc1 | 50.1 µM (active)
COc1ccccc1-n1c(SCC(=O)Nc2cccc(C(=O)O)c2)nnc1-c1ccccc1O | inactive
COc1ccc(NC(=O)c2ccc3oc(=O)c(S(=O)(=O)c4ccc(F)cc4)cc3c2)c(OC)c1 | inactive
Cc1cc(NC(=O)CC(C)C)cc(-c2nc3ncccc3o2)c1O | inactive
O=C(CN1CCN(C/C=C/c2ccccc2)CC1)Nc1ccc(F)cc1F | inactive
CCn1c(Cc2cccs2)nnc1SCC(=O)c1ccc(C)cc1 | inactive
Cc1cccc(C(=O)N2CCc3cc(CNC(=O)Cc4ccc(F)cc4)ccc32)c1 | inactive
CCN(c1ncnc2c1cnn2-c1ccc(C)cc1)C1CCCCC1 | inactive
O=C(Cn1nc(C(F)(F)F)c2c1CCCC2)Nc1ccc(Cl)cc1 | inactive
Cc1cc(C)c(S(=O)(=O)N2CCOCC2)cc1C | 11.2 µM (active)
CN(C)[C@@H]1C(=O)C(C(N)=O)=C(O)[C@@]2(O)C(=O)C3=C(O)c4c(O)ccc(Cl)c4[C@@H](O)[C@H]3C[C@@H]12 | 25.1 µM (active)
Cc1ccc(-n2c(=O)c3cccnc3n2CC(=O)Nc2ccccc2C(F)(F)F)cc1C | inactive
COc1cccc(C(=O)Nc2ccc(-c3cc(C(F)(F)F)nn3-c3ccccc3)cc2)c1 | inactive
COc1ccc(Nc2cc(=O)oc3ccccc23)cc1 | inactive
CC1C(=O)N(Cc2ccccc2)c2ccccc2N1C(=O)c1ccccc1 (centres undefined) | inactive
CCOc1ccc(NC(=O)c2cc(S(=O)(=O)N3CCCC3)c[nH]2)cc1 | inactive
Cc1oc2ncnc(N3CCCCC3)c2c1C(=O)N1CCN(c2cccc(Cl)c2)CC1 | inactive
CCOC(=O)c1c(C)oc2nc(C)nc(N(CC(C)C)CC(C)C)c12 | inactive
CCc1cccc(NC(=O)c2cnc(N3CCOCC3)c3ccccc23)c1 | inactive

Structure (SMILES) | Potency
CN1CCN(C2(CNC(=O)COc3ccc(C(C)(C)C)cc3)CCCCC2)CC1 | inactive
Cc1ccc2oc3c(c(=O)c2c1)C(c1ccc(O)cc1)N(Cc1ccc2c(c1)OCO2)C3=O (centres undefined) | inactive
CCCC(=O)C1=C(N(C)c2ccccc2)CC(C)(C)C(C(=O)OC)C1=O (centres undefined) | inactive
COc1cc(Cl)c(S(=O)(=O)N2CCN(Cc3ccc4c(c3)OCO4)CC2)cc1Cl | inactive
Cc1cc(C(=O)Nc2cccc(C(F)(F)F)c2)c2c(C)nn(-c3cccc(F)c3)c2n1 | inactive
CCn1c(C)nc2c1C(=O)c1ccccc1C2=O | inactive
Cc1ccc(Cl)c(NC(=O)CN(C)CC(=O)Nc2ccc(F)c(F)c2F)c1Cl | 70.8 µM (active)
CC1(C)NC(=O)N(CCOc2cccc(Oc3ccccc3)c2)C1=O | inactive
O=C(Cc1ccc(Cl)cc1)NC1CCS(=O)(=O)C1 (centres undefined) | inactive
Cc1cc(C)n2nc(C(=O)N3CCN(Cc4ccc5c(c4)OCO5)CC3)nc2n1 | inactive
CCOc1ccc(N(CC)S(=O)(=O)N2CCCC(C(=O)NCc3ccc(Cl)cc3)C2)cc1 (centres undefined) | inactive
O=C(Nc1ccccc1Br)c1cc(CN2CCCC2)on1 | inactive
Cc1ccc(CCNC(=O)C2CCN(c3nnc(-n4cccc4CNc4ccc(C)cc4)s3)CC2)cc1 | inactive
Cc1ccc(O)c(NC(=O)CCS(=O)(=O)c2nc(-c3ccc4c(c3)OCO4)cc(C(F)(F)F)n2)c1 | inactive
COc1ccc(OCCn2cc(C(=O)C3CCCCC3)c3ccccc32)cc1 | inactive
Cc1c(CN2CCC(CO)(CCOc3ccccc3)CC2)[nH]c2ccc(Cl)cc12 | 50.1 µM (active)
CNC(=O)N1c2ccccc2C=Cc2ccccc21 | inactive
CC(C)OCC(O)CN1CCN(C(c2ccccc2)c2ccccc2)CC1 (centres undefined) | inactive
CN(Cc1cccc2ncccc12)C(=O)CC1C(=O)NCCN1Cc1ccc(F)cc1 (centres undefined) | inactive
O=C(COc1ccc(Cl)cc1)Nc1ccc2c(c1)OCO2 | inactive
Cc1ccc(S(=O)(=O)N2CCCC(C(=O)N3CCN(C)CC3)C2)cc1 (centres undefined) | 2.82 µM (active)
COc1cc(OC)c(NC(=O)c2c3c(nn2C)-c2ccccc2SC3)cc1Cl | inactive
COC(=O)c1c(NC(=O)CCCOc2ccccc2)sc2c1CCC(C)C2 (centres undefined) | inactive
CC(C)(C)CN1C(=O)C(=O)NC[C@H]1Cc1cccc2ccccc12 | inactive
CN1CCN(CC(O)COCc2ccc3c(c2)OCO3)CC1 (centres undefined) | inactive
CCOc1ccc(CCNC(=O)c2ccc3c(c2)sc2nc(-c4ccc(F)cc4)cn23)cc1OCC | inactive

Source: PubChem BioAssay AID504339 (National Center for Advancing Translational Sciences (NCATS), 2011)
